Data from PubChem BioAssay (NCATS).
Inconclusive results are not listed. Active and inactive are the calls of the source. The call rests on the fitted dose curve; in most records, active means well fitted inhibition curve with a large enough effect; inconclusive means small, poorly fitted or top-dose-only effect; inactive means flat fitted curve, though single readings scatter. *1 amine or outer side, *2 acyl side, *3 side chain or, on linkers, in order; H or OH if unused. Where a SMILES comes first, the peptide text is derived from it. Bridges are numbered along the chain shown (N, C = ends). [ ]: non-standard residue; d: D form. The star is where a group is joined. ξ: configuration not given here. ξhTyr(3S-OH,4S-OH,3'-OSO3H) = NC(C(=O)O)[C@H](O)[C@@H](O)c1ccc(O)c(OS(=O)(=O)O)c1; Orn(4R-OH,5R-OH) = O=C([C@H](C[C@@H](O)[C@@H](O)N[*:3])N[*:1])[*:2]; X2 = CCCCCOc1ccc(-c2cc(-c3ccc(C(=O)*)cc3)no2)cc1; X3 = C[C@H]1CN([*:1])C(C(=O)[*:2])[C@H]1O; ξGln(3R-OH) = NC(=O)C[C@@H](O)C(N)C(=O)O; ξPro(4R-OH) = O=C(O)C1C[C@@H](O)CN1; ξThr(3R) = C[C@@H](O)C(N)C(=O)O; βNA = c1ccc2cc(N*)ccc2c1; Cbz = O=C(OCc1ccccc1)*

Target: Calcium and integrin-binding protein 1 (Homo sapiens) (UniProt Q99828)
Assay: Primary qHTS for Identification of Calcium Integrin Binding Protein 1 (CIB1) Competitor (AID 1508620);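 further: GST tagged CIB1 binding a fluorescein labelled alphaIIb integrin peptide tracer; top concentration of the series differs between compounds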
Details: CIB1-GST / FITC-alphaIIb peptide fluorescence polarization; series mostly up to 57.7 µM; activity change, negative = inhibition: at the top concentration
In short: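 CIB1-GST (1 uM final) and compound incubated 15 min at room temperature before adding FITC-alphaIIb peptide tracer (100 nM final). Competition for binding read by fluorescence polarization (ex 480, em 540) after another 15 min at room temperature.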
On the % scale 0 is the no-effect control and ±100 the full control effect.

Chain of Calcium and integrin-binding protein 1 (Homo sapiens) (Q99828 whole entry, looked up): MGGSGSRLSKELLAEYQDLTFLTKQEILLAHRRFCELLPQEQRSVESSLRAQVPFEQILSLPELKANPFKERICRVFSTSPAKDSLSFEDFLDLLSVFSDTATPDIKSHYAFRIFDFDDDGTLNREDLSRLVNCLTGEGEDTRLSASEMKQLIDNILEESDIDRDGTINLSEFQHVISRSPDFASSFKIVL

SMILES	activity change, negative = inhibition
C#CCCCn1cc(-c2cccc3c2N[C@@H](C)CC(=O)N3)cn1	4.27% [at 114 µM] (inactive)
OC[C@H]1O[C@@H](OCc2ccccc2)[C@H](O[C@@H]2OC[C@@H](O)[C@H](O)[C@H]2O)[C@@H](O)[C@@H]1O	-0.502% (inactive)
Cc1cn2cc(CC(=O)N3CCC4(CC3)CN(Cc3ccc(-n5nccn5)cc3Cl)C4)nc2s1	3.79% [at 114 µM] (inactive)
C[C@]12CC/C(=N\OCC(=O)O)C=C1CC[C@@H]1[C@@H]2[C@@H](O)C[C@@]2(C)[C@H]1CC[C@]2(O)C(=O)CO	-2.92% [at 114 µM] (inactive)
C/C(=C\CCC(C)C1CC(O)C2(C)C3CCC4C(C)(C)C(OC5OCC(O)C(O)C5O)CCC45CC35CC(O)C12C)C(=O)O (configuration not stated)	1.93% [at 30.2 µM] (inactive)
C=C1CCc2occ(C)c2[C@H]2[C@H]1[C@@]13O[C@@]1(C[C@@H](C)[C@H]3OC(C)=O)[C@H]1O[C@@]21C	-6.61% (inactive)
CC12CC(O)C(O)C=C1c1cc(O)cc(O)c1C(=O)O2 (configuration not stated)	-8.25% [at 114 µM] (inactive)
CC(C)CC(NC(=O)OCc1ccccc1)C(=O)NC(CC(C)C)C(=O)NC(CCC(=O)O)C(=O)Nc1ccc2ccccc2c1 (stereo not drawn) (Cbz-Leu-Leu-Glu-βNA; configuration not given here)	1.36% [at 114 µM] (inactive)
C/C1=C\CC[C@]2(C)O[C@H]2C(=O)c2c(C)coc2C1	-0.99% [at 114 µM] (inactive)
O=C1C[C@@]2(C(=O)N1)C(=O)N(Cc1ccc(Br)cc1F)C(=O)c1cccn12	3.05% [at 114 µM] (inactive)
COc1ccc(O[C@@H]2O[C@H](CO)[C@@H](O)[C@H](O)[C@H]2O)cc1OC	1.6% (inactive)
C=C1C2CCC3CC2(CC(O)C2(O)C1CC(OC1OC(CO)C(O)C(O)C1O)C2(C)C)CC3(C)O (configuration not stated)	0.327% (inactive)
COc1cc(/C=C/C(=O)O[C@@H]2O[C@H](CO)[C@@H](O)[C@H](O)[C@H]2O)ccc1O	-4.16% (inactive)
OC[C@H]1O[C@@H](OCCc2ccccc2)[C@H](O)[C@@H](O)[C@@H]1O	-1.93% [at 114 µM] (inactive)
CC(C)C(NC(=O)c1ccc(O)cc1)C(=O)N1CCCC1C(=O)Nc1c(O)cccc1C(=O)O (configuration not stated)	-2.24% (inactive)
O=C(O[C@@H]1O[C@H](CO)[C@@H](O)[C@H](O)[C@H]1O)c1ccccc1	1.84% [at 114 µM] (inactive)
Cc1ncc([N+](=O)[O-])n1C[C@H](O)CN1CCOCC1	1.68% [at 114 µM] (inactive)
CC1(C)CC[C@]2(C(=O)O[C@@H]3O[C@H](CO[C@@H]4O[C@H](CO)[C@@H](O)[C@H](O)[C@H]4O)[C@@H](O)[C@H](O[C@@H]4O[C@H](CO)[C@@H](O)[C@H](O)[C@H]4O)[C@H]3O)CC[C@]3(C)C(=CCC4[C@@]5(C)CC[C@H](O[C@@H]6OC[C@@H](O)[C@H](O)[C@H]6O)[C@@](C)(C(=O)O)C5CC[C@]43C)[C@@H]2C1 (some centres not stated)	2.56% [at 30.2 µM] (inactive)
CC1(C)CCC2(C(=O)O)C(O)CC3(C)C(=CCC4C5(C)CCC(OC6OC(CO)C(O)C(O)C6OC6OC(CO)C(O)C(O)C6OC6OCC(O)(CO)C6O)C(C)(C)C5CCC43C)C2C1 (configuration not stated)	2.07% [at 30.2 µM] (inactive)
O=C(/C=C/c1ccc(O)cc1)OCC1OC(O)C(OC2OC(CO)C(O)C(O)C2O)C(O)C1O (configuration not stated)	-0.0414% (inactive)
C[C@]1(OC(=O)/C=C\c2ccc(O)cc2)C[C@@H](O)[C@]2(O)C=CO[C@@H](O[C@@H]3O[C@H](CO)[C@@H](O)[C@H](O)[C@H]3O)C12 (some centres not stated)	-0.138% (inactive)
COc1cc(C(O)C2COC(c3ccc(OC4OC(CO)C(O)C(O)C4O)c(OC)c3)C2CO)ccc1O (configuration not stated)	0.0448% (inactive)
COc1cc(C(C)=O)ccc1O[C@@H]1O[C@H](CO)[C@@H](O)[C@H](O)[C@H]1O	2.08% (inactive)
CC(C)=CCC/C(C)=C/CO[C@@H]1O[C@H](CO[C@@H]2O[C@@H](CO)[C@H](O)[C@H]2O)[C@@H](O)[C@H](O)[C@H]1O	2.52% (inactive)
CC(O)C1CCC2C3CCC4CC(OC5OC(C(=O)O)C(O)C(O)C5O)CCC4(C)C3CCC12C (configuration not stated)	0.503% [at 114 µM] (inactive)
CCCCCOc1ccc(-c2cc(-c3ccc(C(=O)N[C@H]4C[C@@H](O)[C@@H](O)NC(=O)C5[C@@H](O)[C@@H](C)CN5C(=O)C([C@H](O)CC(N)=O)NC(=O)C([C@H](O)[C@@H](O)c5ccc(O)c(OS(=O)(=O)O)c5)NC(=O)C5C[C@@H](O)CN5C(=O)C([C@@H](C)O)NC4=O)cc3)no2)cc1 (stereo partly drawn) (X2-[Orn(4R-OH,5R-OH)][ξThr(3R)][ξPro(4R-OH)][ξhTyr(3S-OH,4S-OH,3'-OSO3H)][ξGln(3R-OH)][X3]; lactam 1-C)	0.989% (inactive)
CC(C)[C@@H](C(=O)O)N1Cc2c(cc(O)c3c2O[C@]2(C3)[C@H](C)CCC3C(C)(C)[C@H](O)[C@H](O)C[C@@]32C)C1=O (some centres not stated)	0.179% (inactive)
